In publication PMC4552634, “A New Set of Chemical Starting Points with Plasmodium falciparum Transmission-Blocking Potential for Antimalarial Drug Discovery” (PLoS ONE, 2015):
Where two headings read alike, the source gives them in different places. Screen size: about 13,000 compounds; about 3,200 (25%) showed an effect of 50% or more. The list shows a part of the results.

Tested on: P. falciparum stage V gametocytes
Parameters: BacTiter-Glo ATP luminescence viability of purified stage V gametocytes in 384-well plates, per cent inhibition versus DMSO
Conditions: 48 h, 5 µM, inhibitor

Structure (SMILES)	% Inhibition [%]	% Inhibition (% Inhibition) [%]
CCCCCCNC(=O)C1Cc2c([nH]c3ccc(C)cc23)C2(CCN(CCc3ccccc3)CC2)N1 (centres unmarked) [TCMDC-141092]	-44.59	
Cc1cc(OCCCN2CCN(CCN3CCOCC3)CC2)ccc1NC(=O)COc1ccc(Cl)cc1C(=O)c1cc(Cl)cc(C#N)c1 [TCMDC-135999]	30.59	
COc1ccc2ncc(F)c(C(O)CN3CCC(NCc4ccc5c(n4)NC(=O)CO5)CC3)c2c1 (centres unmarked) [TCMDC-135530]		22.05
Fc1cc(Cl)ccc1Nc1ccnc2cc(I)ccc12 [TCMDC-138376]	-32.49	
COc1ccc(NC(=O)Nc2cc(C)nc3ccccc23)cc1Cl [TCMDC-139820]	-57.55	
CC1(C)N=C(N)N=C(N)N1c1cc(Cl)c(Cl)cc1Cl [TCMDC-124503]	-35.38	
O=C(CCCCCNC(=O)c1ccc(O)c(-c2ccc(Cl)c(Cl)c2)c1)NCCN1CCOCC1 [TCMDC-140848]	9.445	
CN1CCN(CCCN(Cc2cccc(-c3cccc(CNCCc4ccccc4)c3)c2)C(=O)Nc2ccccc2)CC1 [TCMDC-140594]	106.2	
CCOc1cc(Cl)c(C(C)NC(=O)c2cccc(OC)c2)cc1OCC (centres unmarked) [TCMDC-125450]	81.4	
CCCN(CC)CCOC(=O)c1ccccc1 [TCMDC-131376]	17.72	
Cc1cc(-c2cc3nc4c(c(=O)n3[nH]2)CCCC4)c(C)o1 [TCMDC-125325]	32.39	
CCCCc1cc(N2CCC(NC(C)=O)C2)nc(Nc2ccc(C)cc2)n1 (centres unmarked) [TCMDC-134020]	11.89	
Cc1cccc(NC(c2cccs2)c2c(NC(=O)c3ccccc3)sc(C)c2C)n1 (centres unmarked) [TCMDC-124747]	-63.38	
COc1cc2ccccc2cc1CCNCCCCNCCc1cc2ccccc2cc1OC [TCMDC-137944]	108	
O=C(N[C@H]1CCN(Cc2ccc(OCCN3CCNCC3)c(Br)c2)C1)c1ccc(Cl)c(Cl)c1 [TCMDC-140284]	61.32	
CCCCNCc1ccc(-c2nc(CN(Cc3ccc(Cl)c(Cl)c3)S(=O)(=O)c3ccc(NC(C)=O)cc3)cs2)cc1 [TCMDC-141597]	93.87	
Cc1ccc2c(c1)nc(N)n2C[C@H](O)c1ccccc1 [TCMDC-138693]	42.68	
COc1ccc(NC(=O)c2ccc(C=Cc3ccc(C(F)(F)F)cc3)cc2)cc1N1CCN(C)CC1 [TCMDC-138674]	15.84	
CC(C)CCNCc1ccc(OCc2cccc(COc3ccc(CNCCC(C)C)cc3I)c2)c(I)c1 [TCMDC-137274]	110.6	
O=C(NCc1ccccc1)Nc1cccc(-c2cccc(-c3nc4ccc(C(F)(F)F)cc4[nH]3)c2)c1 [TCMDC-133161]	-23.46	
O=S(=O)(NCCN1CCCC1)c1ccc(-c2cccc(CNC3Cc4ccccc4C3)c2)cc1F [TCMDC-132221]	86.87	
O=S(=O)(c1cccc(F)c1)c1ccc(Nc2ncnc3cc(Br)sc23)cc1Cl [TCMDC-135626]	18.51	
Cc1ccc(F)cc1S(=O)(=O)Nc1ccc(CCN2CCC(N3CCCCC3)CC2)cc1 [TCMDC-134088]	60.27	
O=C(/C=C/c1ccc(Cl)c(Cl)c1)NC1CCN(Cc2cccc(O)c2)CC1 [TCMDC-141738]	-9.136	

Structure (SMILES)	% Inhibition [%]	% Inhibition (% Inhibition) [%]
Cc1[nH]c(C)c(-c2ccc(-c3ccc(Cl)cc3)nc2)c(=O)c1Cl [TCMDC-136301]	72.82	
O=C(/C=C/c1ccc(F)cc1)NC1CCC(CCN2CCc3ccc(-n4cccn4)cc3CC2)CC1 (centres unmarked) [TCMDC-140323]	-53.18	
COc1ccc(C=CC(=O)NC2CCC(CN3CCC(c4c[nH]c5ccccc45)CC3)CC2)cc1OC (centres unmarked) [TCMDC-139932]	100.6	
Cc1ccc(C)c(-n2c(SCC(=O)Nc3ccc(C(N)=O)cc3)nnc2-c2cccc(Cl)c2)c1 [TCMDC-124332]	36.9	
CC[C@H]1CN2CC[C@H]1C[C@H]2[C@H](O)c1cc(-c2ccc(SC)cc2)nc2ccc(OC)cc12 [TCMDC-141196]	82.69	
Cc1[nH]c2ccccc2c1C1CCN(CCCCNC(=O)c2ccc(-c3ccc(C#N)cc3)cc2)CC1 [TCMDC-138808]	60.39	
N#Cc1cccc(CN2CCCN(Cc3cccc(C(=O)Nc4ccc(Cl)cc4)c3)CC2)c1 [TCMDC-135962]	-1.409	
Cc1noc(-c2cccs2)c1C(=O)NC(C)c1cccc2ccccc12 (centres unmarked) [TCMDC-124788]	-15.69	
CC(C)(C)CCN1CCC(CNC(=O)c2cc(-c3cccc(Cl)c3)cs2)C1 (centres unmarked) [TCMDC-134426]	39.67	
Cn1cc(-c2ccccc2C(=O)O)c(=O)c2cc(Cl)ccc21 [TCMDC-123861]	6.577	
Cc1cc(-c2ccc(NC(=O)c3coc4ccc(N5CC(C)N(C)C(C)C5)cc34)cc2C)cc(C)n1 (stereo not drawn) [TCMDC-141310]	-15.05	
O=C(NC1CC1)c1ccc(N2CCCC(COc3ccc4c(c3)CCCC4)C2)nc1 (stereo not drawn) [TCMDC-134263]	18.7	
Fc1ccc(COc2ccc(Nc3ncnc4ccc(I)cc34)cc2Cl)cc1 [TCMDC-138628]	-1.956	
Cc1cc(CNCCCCCNCc2ccc(Cl)cc2)ccc1O [TCMDC-140411]	48.45	
CCCCNC(=O)[C@H](Cc1ccccc1)NC(=O)c1ccc(O)c(-c2ccc(Cl)c(Cl)c2)c1 [TCMDC-140840]	16.49	
CC(C)c1sc(-c2ccc(C(C)(C)C)cc2)nc1C(=O)NCCCN1CCCC1=O [TCMDC-133691]	25.46	
Cc1cnc(CNCc2ccc(S(=O)(=O)Nc3ccc(Oc4cccc(Cl)c4)cc3)cc2)cn1 [TCMDC-136202]	-12.09	
COc1cc2nc(NCC3CCCO3)n3nc(-c4ccccc4)nc3c2cc1OC (centres unmarked) [TCMDC-125295]	-4.624	
COCCCNC(=O)C1CCN(C(c2ccc(Cl)cc2)c2ccc(Cl)cc2)CC1 [TCMDC-135521]	-10.75	
CC(C)C[C@H](NC(=O)c1cc2cc(OCCN3CCNCC3)ccc2o1)C(=O)NC1CC[C@@H](C)N(C(=O)Nc2ccc(Cl)cc2)CC1=O (stereo partly drawn) [TCMDC-133539]	8.489	
CCN(CC)CCN(Cc1ccc(-c2ccc(C(F)(F)F)cc2)cc1)C(=O)Cn1cc(Cc2cnn(C)c2)c(=O)nc1/C=C/c1ccc(F)cc1 [TCMDC-140741]	95.48	
O=C(Nc1n[nH]c2nc(-c3ccco3)c(Br)cc12)c1ccc(CN2CCCC2)cc1 [TCMDC-141483]	10.19	
Br.CC[C@H]1CN2CCc3cc(OC)c(OC)cc3[C@@H]2C[C@@H]1CC1=NCCc2c1[nH]c1ccc(OCc3ccccc3)cc21 [TCMDC-137627]	69.01	
